The text below walks through data of ChEMBL document CHEMBL4296182, “CO-ADD screening of NIH NCI Diversity Set V”.

For part of these data: Results with a measured potency or affinity are listed apart.

In one experiment the test system is Staphylococcus aureus. The experiment can be described thus: Antibacterial activity against Staphylococcus aureus MRSA ATCC 43300 (CO-ADD:GP_020); MIC in CAMBH media using NBS plates, by Resazurin F(560/590). The format is functional. To be noted: Concentration 20 uM, ASSAY_TEST Inhibition of Bacterial Growth, detection method Resazurin, Fluorescence (ex560/em590), MEDIA CAMHB, plate type 384well, CORNING #3640, time 18 hr.

The test system of another experiment is Acinetobacter baumannii. The experiment can be described thus: Antibacterial activity against Acinetobacter baumannii ATCC 19606 (CO-ADD:GN_034); MIC in CAMBH media using NBS plates, by Resazurin F(560/590). The class given is functional. To be noted: Concentration 20 uM, ASSAY_TEST Inhibition of Bacterial Growth, detection method Resazurin, Fluorescence (ex560/em590), MEDIA CAMHB, plate type 384well, CORNING #3640, time 18 hr.

Another experiment relates to Escherichia coli. The experiment can be described thus: Antibacterial activity against Escherichia coli ATCC 25922 (CO-ADD:GN_001); MIC in CAMBH media using NBS plates, by Resazurin F(560/590). The format is functional. Conditions: Concentration 20 uM, ASSAY_TEST Inhibition of Bacterial Growth, detection method Resazurin, Fluorescence (ex560/em590), MEDIA CAMHB, plate type 384well, CORNING #3640, time 18 hr. (In general: Alamar Blue is a resazurin reagent that responds to reducing activity.)

The test system of a further experiment is Klebsiella pneumoniae. To be noted: Concentration 20 uM; ASSAY_TEST Inhibition of Bacterial Growth; detection method Absorption (OD600); MEDIA CAMHB; plate type 384well; NBS; CORNING #3640; time 18 hr.
In the next experiment the test system is Candida albicans. Conditions: 20 µM.
For a further experiment, the system named is Cryptococcus neoformans. To be noted: Concentration 20 uM; ASSAY_TEST Inhibition of Fungal Growth; detection method Resazurin; Absorption (OD600-OD570); plate type 384well; NBS; CORNING #3640.

What is called Inhibition is the relative decrease from the control value, in per cent. For `CN1CCC(=C(c2ccc(Cl)cc2)c2ccccn2)CC1.O=C(O)/C=C\C(=O)O` [CYCLIRAMINE MALEATE], the Inhibition was 6.43% in the experiment on Staphylococcus aureus; -10.18% in the experiment on Acinetobacter baumannii; 9.66% with Escherichia coli; 13.03% in the experiment with Klebsiella pneumoniae; 1.65% in the experiment with Candida albicans; -5.61% with Cryptococcus neoformans.
Turning to `CC(C)(C)NC1=NCCNC(c2ccccc2)=C1.CS(=O)(=O)O`, the Inhibition with Staphylococcus aureus is -3.88%; in the experiment on Acinetobacter baumannii it was 8.25%; with Escherichia coli, 7%; in the experiment with Klebsiella pneumoniae, 11.55%; with Candida albicans, 1.18%; with Cryptococcus neoformans, -14.32%.
Take `Nc1nc(N)nc(-c2ccccc2-c2nc(N)nc(N)n2)n1`: the Inhibition with Staphylococcus aureus was 10.97%; in the experiment on Acinetobacter baumannii it was 8.5%; with Escherichia coli, -2.58%; with Klebsiella pneumoniae, 13.54%; in the experiment with Candida albicans it was 6.82%; in the experiment on Cryptococcus neoformans, -8.57%.
Turning to `Cc1ccc(C(=N)Nc2ccccc2)cc1`, the Inhibition in the experiment on Staphylococcus aureus is 11.04%; in the experiment on Acinetobacter baumannii it was 15.63%; in the experiment with Escherichia coli, 1.43%; in the experiment with Klebsiella pneumoniae it was 18.31%; in the experiment on Candida albicans, 3.37%; in the experiment with Cryptococcus neoformans, -4.07%.
Turning to `O=c1c(-c2ccc(O)cc2)coc2cc(O)cc(O)c12` [GENISTEIN], the Inhibition in the experiment on Staphylococcus aureus is 3.06%; in the experiment on Acinetobacter baumannii, 1.42%; with Escherichia coli it was 2.99%; with Klebsiella pneumoniae, 22.48%; with Candida albicans, 6.45%; with Cryptococcus neoformans, -7.01%.
`OC(COc1ccccc1)CN1CCN(c2ccccc2)CC1` (centres undefined): the Inhibition in the experiment with Staphylococcus aureus was 6.47%; in the experiment with Acinetobacter baumannii it was -11.62%; with Escherichia coli it was 3.6%; in the experiment on Klebsiella pneumoniae, 14.06%; in the experiment on Candida albicans, 0.81%; in the experiment on Cryptococcus neoformans, -11.95%.
As to `O=C(Nc1nnc(C(F)(F)F)s1)c1c(F)cccc1F`, the Inhibition in the experiment with Staphylococcus aureus is 18.6%; in the experiment with Acinetobacter baumannii it was 12.37%; in the experiment on Escherichia coli, 3.33%; in the experiment with Klebsiella pneumoniae, 14.22%; with Candida albicans it was 14.6%; with Cryptococcus neoformans, 22.23%.
Take `COc1cc(/N=N/c2ccccc2C(=O)O)ccc1O`: the Inhibition in the experiment on Staphylococcus aureus is 46.16%; in the experiment with Acinetobacter baumannii it was -0.55%; with Escherichia coli, 0.38%; with Klebsiella pneumoniae it was 12.27%; with Candida albicans it was -1.22%; in the experiment with Cryptococcus neoformans, 3.74%.
With `CCOC(=O)N1C/C(=C\c2ccccc2)C(=O)/C(=C/c2ccccc2)C1`, the Inhibition with Staphylococcus aureus was 10.93%; in the experiment with Acinetobacter baumannii it was 7.26%; in the experiment on Escherichia coli, 0.16%; with Klebsiella pneumoniae, 12.83%; with Candida albicans, 6.37%; in the experiment with Cryptococcus neoformans it was -7.05%.
In the case of `O=[N+]([O-])c1cc2cccnc2c2ncccc12`, the Inhibition with Staphylococcus aureus is -17.5%; in the experiment with Acinetobacter baumannii, -9.82%; in the experiment with Escherichia coli, 9.62%; in the experiment with Klebsiella pneumoniae it was 9.1%; in the experiment with Candida albicans, 0.77%; in the experiment with Cryptococcus neoformans, -9.49%.
On to `C[C@@H]1C[C@H]2OC(=O)[C@@]3(C)CCC[C@@](C)([C@@H]23)[C@@]1(O)CCc1ccoc1`, for which the Inhibition was -8.43% with Staphylococcus aureus; -3.35% in the experiment on Acinetobacter baumannii; -14.05% with Escherichia coli; 4.6% with Klebsiella pneumoniae; -0.12% in the experiment with Candida albicans; -1.32% with Cryptococcus neoformans.
Regarding `Cc1ccc(S(=O)(=O)N(C)C)cc1[N+](=O)[O-]`, the Inhibition in the experiment with Staphylococcus aureus is -7.75%; in the experiment with Acinetobacter baumannii it was -5.08%; in the experiment with Escherichia coli it was -0.42%; with Klebsiella pneumoniae it was 1.49%; in the experiment with Candida albicans it was 0.81%; in the experiment with Cryptococcus neoformans, -3.84%.
In the case of `Cc1nn(-c2ccccc2)c2c1C(c1ccc([N+](=O)[O-])cc1)C(C#N)=C(N)O2` (centres undefined), the Inhibition is 11.47% with Staphylococcus aureus; 2.7% with Acinetobacter baumannii; 1.25% with Escherichia coli; 12.44% in the experiment on Klebsiella pneumoniae; -1.55% with Candida albicans; -5.09% in the experiment on Cryptococcus neoformans.
In the case of `N#Cc1ccc(NC2c3ccccc3CC2O)cc1` (centres undefined), the Inhibition with Staphylococcus aureus was -13.68%; in the experiment with Acinetobacter baumannii, -7.5%; with Escherichia coli it was -15.24%; in the experiment on Klebsiella pneumoniae, 3.05%; with Candida albicans, 0.94%; in the experiment on Cryptococcus neoformans, 8.31%.
For the compound `CN(C)S(=O)(=O)c1ccccc1N=C=S`, the Inhibition is 19.33% in the experiment with Staphylococcus aureus; 5.01% with Acinetobacter baumannii; 10.9% in the experiment with Escherichia coli; 5.89% with Klebsiella pneumoniae; 4.38% in the experiment on Candida albicans; -9.71% with Cryptococcus neoformans.
As for `CN(C)S(=O)(=O)N1C(=O)c2ccccc2C1=O`, the Inhibition was 5.4% in the experiment with Staphylococcus aureus; 12.12% in the experiment with Acinetobacter baumannii; -0.21% with Escherichia coli; 11.91% in the experiment with Klebsiella pneumoniae; 5.89% with Candida albicans; -1.33% in the experiment with Cryptococcus neoformans.
With `Oc1ccccc1/N=C/c1c(O)ccc2ccccc12`, the Inhibition with Staphylococcus aureus is 7.8%; in the experiment with Acinetobacter baumannii it was -11.56%; in the experiment with Escherichia coli, 8.07%; with Klebsiella pneumoniae, 1.58%; in the experiment on Candida albicans, 52.3%; in the experiment with Cryptococcus neoformans it was 25.14%.
In the case of `CCSc1nc(C)c(C)c(O)n1`, the Inhibition is -7.95% in the experiment on Staphylococcus aureus; -12.73% with Acinetobacter baumannii; 10.67% in the experiment with Escherichia coli; 6.61% in the experiment with Klebsiella pneumoniae; 2.45% in the experiment with Candida albicans; -10.18% in the experiment on Cryptococcus neoformans.
As for `CN(c1cccnc1)c1[nH]cnc2nncc1-2`, the Inhibition in the experiment with Staphylococcus aureus was -13.03%; with Acinetobacter baumannii, -4.86%; in the experiment with Escherichia coli, -0.96%; with Klebsiella pneumoniae, -0.91%; in the experiment with Candida albicans it was 0.07%; in the experiment with Cryptococcus neoformans it was -5.56%.
On to `c1ccc2c(c1)[nH]c1c3ccccc3sc21`, for which the Inhibition is 12.39% in the experiment with Staphylococcus aureus; -1.18% with Acinetobacter baumannii; 0.28% with Escherichia coli; 11.83% with Klebsiella pneumoniae; 5.08% in the experiment with Candida albicans; -2.59% in the experiment with Cryptococcus neoformans.
In the case of `CCSc1nc(C)cc(S)n1`, the Inhibition was 8.56% in the experiment on Staphylococcus aureus; -11.79% in the experiment on Acinetobacter baumannii; 13.36% in the experiment with Escherichia coli; 13.31% in the experiment on Klebsiella pneumoniae; 25.2% with Candida albicans; -6% in the experiment on Cryptococcus neoformans.
Take `O=c1cc2oc3cc(O)c(O)cc3c(-c3ccccc3O)c-2cc1O`: the Inhibition with Staphylococcus aureus was -11.77%; in the experiment with Acinetobacter baumannii, -19.46%; with Escherichia coli, 15.45%; in the experiment with Klebsiella pneumoniae, 16.39%; in the experiment on Candida albicans, 44.4%; in the experiment with Cryptococcus neoformans, -6.63%.
Consider `O=[N+]([O-])c1ccccc1CSc1nc(O)c2nc[nH]c2n1`, for which the Inhibition in the experiment on Staphylococcus aureus is 26.98%; in the experiment with Acinetobacter baumannii it was 9.09%; in the experiment with Escherichia coli it was 5.06%; with Klebsiella pneumoniae, 15.06%; with Candida albicans, 1%; in the experiment with Cryptococcus neoformans it was -13.62%.
For `C=CCNC(S)=Nc1c(N)n(C)c(=O)n(C)c1=O`, the Inhibition in the experiment with Staphylococcus aureus was 11.89%; in the experiment with Acinetobacter baumannii, 5.83%; with Escherichia coli, -15.58%; in the experiment on Klebsiella pneumoniae, 18.14%; with Candida albicans, 8.36%; in the experiment on Cryptococcus neoformans, 18.71%.
